# Screening results: PubChem BioAssay, National Center for Advancing Translational Sciences (NCATS)
# Hits are enriched below; roughly 18% of the tested compounds scored in any of these assays.
# IL-1B inflam inh = inhibitors of inflammasome signaling (IL-1 beta secretion) | AID 743279 | THP-1 LPS/ATP IL-1B secretion, AlphaLISA, 16 h; stronger effect = lower value | hit rate 4.7% among 360,000 | activity change, % at 57.5 µM; in the data active = activity change below about -50%; inconclusive = mostly about -30% to -49%
#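 Secreted IL-1B measured by AlphaLISA bead assay after 16 h compound exposure of THP-1 cells; compounds (final up to 57.5 uM) added 1 h before LPS (250 ng/mL) and ATP (1.25 mM) stimulation; lower signal means less secretion.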
# TDP1 cell CPT = growth inhibition of DT40 Tdp1-/-;hTDP1 cells with camptothecin (screen for TDP1 inhibitors); hit rate 12% among 420,000; Potency, µM (titrated, usually from 46.2 µM), inactives show top-dose activity change, negative = growth inhibition, usual class: inhibitors; chicken DT40 Tdp1-/-;hTDP1 cells + 20 nM CPT, ATP luminescence, 48 h; note: potency is the fitted concentration of half-maximal effect; nearly all actives have a fitted effect of over 55% in size
#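 Chicken DT40 Tdp1-/- cells stably complemented with human TDP1 were seeded at 400 cells/well in medium containing 20 nM camptothecin, exposed to pin-transferred compounds, and grown at 37 °C for at least 48 hr. Viability was read as ATP luminescence.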
# DT40 TDP1 no CPT = qHTS for Inhibitors of human tyrosyl-DNA phosphodiesterase 1 (TDP1): qHTS in cells in absence of CPT. hit rate 15% among 420,000. DT40 Tdp1-/- hTDP1 cells, no CPT, ATP luminescence, 48 h. Potency, µM (doses to about 46.2 µM), for the others: at the top dose activity change, negative = growth inhibition, usual class: inhibitors. AID 686978, 2013; note: potency is the fitted concentration of half-maximal effect; nearly all actives have a fitted effect of over 55% in size
#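 A cellular qHTS used chicken DT40 cells lacking endogenous Tdp1 but carrying stably transfected human TDP1. Compounds were applied without camptothecin, and cell growth kinetics were judged by ATP-dependent luminescence after ≥48 hr.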
# Six1-Eya2 inh = blocks human Six1 binding to Eya2. activity change, % (test concentration not listed). AlphaScreen GST-Six1/His-Eya2 binding, biochemical; stronger effect = lower value. hit rate 0.56% among 360,000. Q15475+O00167; in the data active = activity change below about -65%; inconclusive = mostly about -30% to -63%
# Target sequence (O00167 whole entry, looked up): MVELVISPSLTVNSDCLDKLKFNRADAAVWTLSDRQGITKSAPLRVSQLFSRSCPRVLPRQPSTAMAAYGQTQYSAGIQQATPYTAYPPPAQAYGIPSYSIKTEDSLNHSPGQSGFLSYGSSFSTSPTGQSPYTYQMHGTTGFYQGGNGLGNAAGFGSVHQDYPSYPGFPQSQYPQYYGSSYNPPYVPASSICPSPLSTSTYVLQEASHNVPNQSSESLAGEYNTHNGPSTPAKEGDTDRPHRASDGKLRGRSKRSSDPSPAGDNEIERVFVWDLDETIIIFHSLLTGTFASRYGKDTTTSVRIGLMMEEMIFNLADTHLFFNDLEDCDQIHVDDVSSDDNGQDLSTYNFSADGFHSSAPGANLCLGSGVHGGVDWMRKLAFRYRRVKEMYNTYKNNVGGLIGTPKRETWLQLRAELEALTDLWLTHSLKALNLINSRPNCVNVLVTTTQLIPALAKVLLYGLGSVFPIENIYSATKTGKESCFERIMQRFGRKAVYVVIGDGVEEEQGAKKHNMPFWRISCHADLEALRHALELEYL
# Target sequence (Q15475 whole entry, looked up): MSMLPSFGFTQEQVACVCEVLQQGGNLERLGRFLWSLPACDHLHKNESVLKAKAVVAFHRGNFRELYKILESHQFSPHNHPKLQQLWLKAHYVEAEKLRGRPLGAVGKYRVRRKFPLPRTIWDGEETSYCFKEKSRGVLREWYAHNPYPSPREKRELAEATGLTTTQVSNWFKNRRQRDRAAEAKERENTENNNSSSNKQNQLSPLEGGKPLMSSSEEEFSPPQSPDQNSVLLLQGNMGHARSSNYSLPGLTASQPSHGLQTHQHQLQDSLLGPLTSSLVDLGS
#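 AlphaScreen with GST-Six1 and His-Eya2 (5X mix: 250 nM and 500 nM), glutathione donor and nickel acceptor beads; buffer 50 mM Tris pH 8.0, 300 mM NaCl, 1 mM TCEP; 1 h at 37 C in the dark.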
# TDP1 block = TDP1 (human) enzyme inhibition; Potency, µM (series often up to 130 µM), for the others: at the highest dose activity change, negative = inhibition, actives largely listed as inhibitors; Q9NUW8; hit rate 0.28% among 350,000; recombinant TDP1, AlphaScreen DNA substrate cleavage; note: potency is the fitted concentration of half-maximal effect; nearly all actives have a fitted effect of over 40% in size
#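 AlphaScreen read-out: signal falls as enzyme removes the 3' tyrosine-FITC from a 5'-biotinylated DNA oligo (15 nM, 5 min, RT). Enzyme was E. coli-made recombinant Tdp1 at 1 nM, exposed to compound for 15 min beforehand; beads 10 ug/ml, 10 min.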
# CtBP-E1A blk = blocks the CtBP interaction with E1A; AlphaScreen GST-E1A/His-CtBP binding, 1536-well; stronger effect = lower value; activity change, % (test concentration not listed); hit rate 0.49% among 340,000; in the data active = activity change below about -65%; inconclusive = mostly about -30% to -63%
#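 In 5 uL wells, 23 nL compound meets equimolar GST-E1A and His-CtBP (5X stock 125 nM each) for 2 h, 37 °C. Beads (5X, 50 ug/mL) then 1 h, 37 °C, dark.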
# * hit, by the source's call; ? = inconclusive; · = no result shown; [ ] = remark or other dose. Unless noted, calls come from the whole dose curve; as a rule, active = well fitted curve in the direction sought with a large enough effect; inconclusive = small, poorly fitted or top-dose-only effect, or another doubt; inactive = no such curve, though single readings can be large; an effect the other way counts as inactive or inconclusive. % is set by controls: 0 for no effect and ±100 for the full control effect.
SMILES,IL-1B inflam inh,TDP1 cell CPT,DT40 TDP1 no CPT,Six1-Eya2 inh,TDP1 block,CtBP-E1A blk
CCN(C(=O)CSc1nc2ccccc2nc1Cc1ccc(F)cc1)c1cccc(C)c1,·,?,?,·,-3%,·
Cc1nn2c(=O)cc(COc3ccc(/C=C(\C#N)C(=O)Nc4ccccc4C)cc3)nc2s1,·,14%,?,·,·,·
CC1CN(C(=O)C2CC(=O)N(c3ccc(Cl)cc3)C2)CC(C)O1 (configuration not stated),-10,-25%,-9%,11,·,4
Cc1ccc(S(=O)(=O)N2CCC(C(=O)Nc3ccc(S(=O)(=O)N4CCCC4)cc3)CC2)cc1,-9,?,15µM*,5,·,-23
COC(=O)C/C=C\[C@@H](C)[C@@H](/C=N\O[C@@H](C)c1cn([C@H](CO)Cc2ccccc2)nn1)OC,·,·,·,·,4%[21 µM],·
Cc1ccc2c(CC(=O)Nc3ccc(S(=O)(=O)N4CCCCC4C)cc3)coc2c1C (configuration not stated),·,?,?,·,6%,·
O=S(=O)(c1ccc(Oc2ccc(Cl)cc2)c(S(=O)(=O)N2CCCCC2)c1)N1CCCCC1,13,?,15µM*,2,2%,1
COc1cc(CCC(=O)N2CCN(S(=O)(=O)c3ccc(C)c(C)c3)CC2)cc(OC)c1OC,-7,?,-23%,16,3%,43
CCOc1ccc(-c2nnc(SCC(=O)Nc3cc(C)ccc3OC)o2)cc1,·,?,?,·,9%,·
O=C(OCc1ccccc1)N1CCOCCN(C(=O)OCc2ccccc2)CCOCC1,-5,26µM*,26µM*,8,3%,-17
CCOc1ccc(NC(=O)[C@H](Cc2ccccc2)N2Cc3ccccc3C2=O)cc1,·,5%,-3%,·,-3%,·
CCN1C(=O)/C(=C/c2ccc(OCc3ccc(C(=O)O)cc3)c(Cl)c2)NC1=S,-10,-5%,-3%,-8,·,-3
Cc1cc(C)cc(-n2c(SCC(=O)N3CCCCC3)nc3c([nH]c4ccccc43)c2=O)c1,·,2%,-8%,·,-5%,·
CC(Oc1ccc(F)cc1)C(=O)Nc1cccc(S(=O)(=O)N(C)c2ccccc2)c1 (configuration not stated),9,?,16µM*,-2,·,-2
COc1ccc(S(=O)(=O)N2CCCCC2)cc1NC(=O)CNc1ccccc1C(C)=O,19,23µM*,?,-3,3%,-6
CCOC(=O)c1ccccc1NC(=O)N(Cc1ccc(C)cc1)Cc1cccn1-c1nnc(N2CCCC2=O)s1,·,23µM*,18µM*,·,3%,·
Cc1c(C(=O)N2CCC(Cc3ccccc3)CC2)cccc1[N+](=O)[O-],-104*,?,?,-12,6%,0
COc1ccc(CCNC(=O)CCn2c(=O)c3ccccc3n(Cc3ccccc3F)c2=O)cc1OC,·,15µM*,12µM*,·,0%,·
Cc1ccc(C(=O)Nc2cccc(C(F)(F)F)c2)cc1NC(=O)c1nccn1C,76,2%,3%,5,0%,6
CC1CC(C)CN(CC(O)COC2CC(C)CC(C)(C)C2)C1 (configuration not stated),25,?,?,6,·,·
Cn1ccc2c(-c3ccc(C(F)(F)F)cc3)cc3c(c21)C1CCC3O1 (configuration not stated),4,23µM*,16µM*,-6,·,-14
Cn1c(=O)c2c(nc(CN3CCN(C(=O)c4ccco4)CC3)n2CCCc2ccccc2)n(C)c1=O,10,?,21µM*,-11,-1%,3
O=c1c2nnn(-c3cccc(F)c3)c2ncn1Cc1ccccn1,-13,2%,-10%,-5,6%,5
Cc1ccc(CNC(=O)c2c(Nc3c(C)cccc3C)sc(C(=O)c3ccccc3)c2N)cc1,·,8.2µM*,15µM*,·,4%,·
Cc1ccc(C(=O)c2cn(Cc3cccc(Cl)c3)c3nc(C)ccc3c2=O)cc1,·,?,?,·,4%,·
SMILES,IL-1B inflam inh,TDP1 cell CPT,DT40 TDP1 no CPT,Six1-Eya2 inh,TDP1 block,CtBP-E1A blk
Oc1ccc(N=Cc2cc(Br)c(N3CCOCC3)o2)cc1,0,?,21µM*,-14,-6%,-3
Cc1ccc(S(=O)(=O)N2CCCCC2)cc1NC(=O)C1CCN(C(=O)OC(C)(C)C)CC1,22,?,16µM*,0,·,-1
COC(=O)c1c(NC(=O)COC(=O)[C@@H](NS(=O)(=O)c2ccc(C)cc2)C(C)C)sc2c1CCC2,-29,?,23µM*,-9,2%,-12
CC(C)CN1CC[C@@]2(CCCN(C(=O)c3cccc(F)c3)C2)C1,·,5%,-2%,·,·,·
CN(CCOc1ccccc1)C(=O)CNC(=O)c1ccc(C(C)(C)C)cc1,18,-28%,?,2,0%,·
COc1ccc(-c2cccc(C3CC=CC4C3C(=O)N(Cc3ccccc3)C4c3ccc4ccccc4c3)c2)cc1 (configuration not stated),43,18µM*,15µM*,-5,6%,-6
Cc1ccc(-c2nc(CN3CCCC(C(=O)N4CCOCC4)C3)c(C)o2)cc1 (configuration not stated),-14,-25%,-16%,0,3%,-18
CC(C)(C)C(=O)Nc1ccc(N2CCN(C(=O)c3cccs3)CC2)cc1,?,-7%,-23%,7,·,3
Cn1cnnc1SCC(=O)OCN1C(=O)c2ccccc2C1=O,11,-25%,-20%,3,0%,9
CCCn1c(C2CC(=O)N(c3cc(OC)ccc3OC)C2)nc2ccccc21 (configuration not stated),-6,21µM*,?,0,3%,-18
CN(CC(=O)N1CCN(c2ccccn2)CC1)S(=O)(=O)c1ccc(Cl)cc1,-4,-27%,?,-4,1%,4
CCOc1ccc(-c2nnc(SCC(=O)N3CCCC3)o2)cc1,14,5%,?,10,5%,0
CC(C)[C@H](N)C(=O)N[C@H]1CCC2C3CC=C4C[C@@H](O)CC[C@]4(C)C3CC[C@@]21C (some centres not stated),-106*,?,?,2,·,0
Cc1ccsc1CNc1ncnc2ccc(-c3c(C)noc3C)cc12,·,·,·,·,-1%,·
CN(C)/C=C\C(=C/C(=O)C(F)(F)F)Nc1ccccc1Oc1ccccc1,-98*,?,18µM*,-10,1%,-3
